Compound activity as filed in PubChem.
KDM4E inh – inhibitors of human JMJD2E histone demethylase; B2RXH2; Potency, µM (doses to about 57.1 µM), for the others: top-dose activity change, negative = inhibition, hits mostly inhibitors; AID 2147; JMJD2E catalytic domain, FDH-coupled NADH fluorescence (FDH is formaldehyde dehydrogenase); 1.6% of 230,000 active; active = well fitted inhibition curve with a large enough effect, not every such curve was filed as active; inconclusive = small, poorly fitted or top-dose-only effect, or another doubt; inactive = no such curve, though single readings can be large or run the other way;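 note: potency is the fitted concentration of half-maximal effect; 0% = wells with enzyme and -100% = buffer wells without enzyme; nearly all actives have a fitted effect of over 50% in size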
KCNH2 3.1 inh – inhibitors of human KCNH2 3.1 potassium channel isoform. U2OS KCNH2 3.1, thallium flux FluxOr; stronger effect = lower value. activity change, % (tested at about 1.8 µM). 0.95% of 340,000 active;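 active = maximum activity change below -70%; inconclusive = maximum activity change from -70% to -50%; inactive = maximum activity change above -50%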;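 note: thallium influx rate constant from kinetic fluorescence after stimulation buffer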
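Normalized rate constant (relative to positive and negative DMSO controls) derived from a 2 min kinetic fluorescence read after stimulation; U2OS cells expressing the 3.1 isoform via virus at 1.77 x 10^8 /mL.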
Six1-Eya2 inh – blocks human Six1 binding to Eya2; Q15475+O00167; AlphaScreen GST-Six1/His-Eya2 binding, biochemical; stronger effect = lower value; activity change, % (test concentration not listed); 0.56% of 360,000 active; AID 651725
Target sequence (O00167 whole entry, looked up): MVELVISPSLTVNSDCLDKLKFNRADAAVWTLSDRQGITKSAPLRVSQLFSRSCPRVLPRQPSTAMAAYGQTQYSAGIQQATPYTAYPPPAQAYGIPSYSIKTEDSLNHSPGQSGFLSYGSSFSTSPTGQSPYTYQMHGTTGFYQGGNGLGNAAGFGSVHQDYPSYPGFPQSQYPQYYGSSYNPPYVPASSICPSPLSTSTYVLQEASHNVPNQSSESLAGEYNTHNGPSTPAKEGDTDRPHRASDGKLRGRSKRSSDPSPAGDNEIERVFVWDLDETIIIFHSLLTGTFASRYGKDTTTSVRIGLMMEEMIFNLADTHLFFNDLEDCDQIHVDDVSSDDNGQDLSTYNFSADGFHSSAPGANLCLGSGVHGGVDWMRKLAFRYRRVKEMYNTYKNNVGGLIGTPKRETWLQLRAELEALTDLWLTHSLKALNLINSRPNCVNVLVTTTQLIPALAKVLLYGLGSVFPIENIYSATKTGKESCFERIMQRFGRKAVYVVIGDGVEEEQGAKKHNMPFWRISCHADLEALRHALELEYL
Target sequence (Q15475 whole entry, looked up): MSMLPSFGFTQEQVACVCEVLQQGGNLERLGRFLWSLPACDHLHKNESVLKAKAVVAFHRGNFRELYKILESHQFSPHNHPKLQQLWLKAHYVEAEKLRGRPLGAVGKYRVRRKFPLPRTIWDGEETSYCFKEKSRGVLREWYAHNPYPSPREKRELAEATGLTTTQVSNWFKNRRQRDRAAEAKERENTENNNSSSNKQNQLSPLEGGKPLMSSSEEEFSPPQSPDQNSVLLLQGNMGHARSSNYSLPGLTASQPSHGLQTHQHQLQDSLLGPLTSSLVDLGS
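AlphaScreen luminescence read after one hour at 37 °C in darkness. Pin-transferred compounds met GST-Six1 and His-Eya2 protein (5X stock 250 nM/500 nM) plus glutathione donor and Ni-chelate acceptor beads (5X, 50 ug/mL).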
hERG WT inh – blocks the wildtype human KCNH2 potassium channel. Q12809. U2OS, BacMam KCNH2, thallium flux FluxOr; stronger effect = lower value. activity change, % at 1.84 µM. 0.37% of 340,000 active. AID 720551;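 active = maximum activity change below -70%; inconclusive = maximum activity change between -70% and -50%; inactive = maximum activity change above -50%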
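U2OS cells were transduced with wild-type KCNH2 virus (2.03 x 10^8 / mL) for 4 h at room temperature, then cultured overnight at 37 C. Thallium flux was read with FluxOr dye. Rate constants were normalized to DMSO controls.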
CtBP-E1A blk – blocks the CtBP interaction with E1A. AlphaScreen GST-E1A/His-CtBP binding, 1536-well; stronger effect = lower value. activity change, % (test concentration not listed). 0.49% of 340,000 active. AID 651724
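In 5 uL wells, 23 nL compound meets equimolar GST-E1A and His-CtBP (5X stock 125 nM each) for 2 h, 37 °C. Beads (5X, 50 ug/mL) then 1 h, 37 °C, dark.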
Starred values were filed as active, the others as inactive; i = inactive; ? = inconclusive; · = not tested or not shown. In the library only some 2% were active in any assay of this set; here they are far more common. Cut-off read from the data, not from the text of the source, unless noted: active = activity change below about -65%; inconclusive = mostly about -30% to -63%; inactive = weaker than that. Unless noted, % is set by controls: 0 for no effect and ±100 for the full control effect.

SMILES | KDM4E inh | KCNH2 3.1 inh | Six1-Eya2 inh | hERG WT inh | CtBP-E1A blk
OC(COc1ccc(Br)cc1)CN1CCC(Cc2ccccc2)CC1 (stereo not given) | · | -104.4* | -5.3 | -116.9* | 0.2
N#CC(C#N)=C1C=CC=CN1/C(=C\c1ccco1)C(=O)c1ccc(Cl)cc1 | -11.6% | -85.9* | 2.7 | 8.0 | 3.3
CC1CCCCN1CCCNC(=O)Cn1c(=O)c2cccn2c2ccccc21 (stereo not given) | · | 9.3 | -2.1 | -0.3 | 2.0
Cc1ccc(C2C3=C(CC(C)(C)CC3=O)OC3=C2C(=O)CC(C)(C)C3)cc1 | 2.7% | -85.0* | -3.5 | 1.2 | 4.0
Cc1cccc(-n2cc(-c3ccc([N+](=O)[O-])cc3)[nH]c2=S)c1 | -4.2% | ? | 2.9 | -70.3* | 9.9
O=C(CCCC(=O)N1CCN(c2ccc([N+](=O)[O-])cc2)CC1)c1ccccc1 | 0.6% | -95.4* | -12.6 | -88.4* | -5.7
O=C(Cc1ccccc1)NCC(=O)OCC(=O)c1cccs1 | 2.7% | 2.4 | -1.1 | 4.9 | 8.8
Cc1nn2c(N3CCCC3)c3c(nc2c1-c1ccccc1)CCC3 | ? | 2.9 | 16.9 | 6.1 | 9.0
COc1ccc(CNCCC(c2ccc(OC(C)C)cc2)c2ccccc2OC)cc1 (stereo not given) | · | 16.9 | -26.5 | · | -12.2
COc1ccc(NC(=O)CCNS(=O)(=O)c2cc(Br)cnc2N)cc1OC | · | 8.5 | 0.8 | -10.2 | 5.5
O=C(NNC(=O)c1cc(S(=O)(=O)N2CCOCC2)c(Cl)cc1Cl)c1ccccc1F | · | 13.2 | -65.7* | 0.8 | -87.0*
Cc1nnc2c3ccccc3c(-c3cccs3)nn12 | -1.5% | -85.1* | -14.3 | -4.2 | -0.2
COc1ccccc1OCCNC(=O)C(c1ccccc1)c1ccccc1 | 0.1% | -14.3 | -0.9 | -10.6 | ·
COc1ccccc1C(=O)Nc1ccc(-c2nnc(SCC(=O)O)n2C)cc1 | ? | -0.3 | -5.1 | 13.5 | -16.9
Cc1ccc(NC(=O)Cn2nnc3ccccc3c2=O)cc1 | -13.8% | 4.0 | 6.9 | 0.1 | 0.0
NC(=O)CSc1nc2scc(-c3ccc(Cl)cc3)c2c(=O)n1Cc1ccccc1 | -2.0% | -5.3 | -0.3 | i | 7.5
C/C(=N\NC(=O)c1c[nH]c2ccccc12)c1ccccn1 | ? | -3.1 | -92.7* | -16.2 | -93.4*
O=C(CCc1c[nH]c2ccccc12)NCC1COc2ccccc2O1 (stereo not given) | -8.8% | -4.5 | -11.5 | -19.4 | -0.8
CC(C)CCNS(=O)(=O)c1cc2c3c(c1)CCN3C(=O)CC2 | · | -9.5 | 1.6 | -9.0 | ·
O=C(c1ccccc1F)N1CCN(c2ccc([N+](=O)[O-])c(N3CCOCC3)c2)CC1 | 3.4% | 12.0 | 1.0 | 16.7 | -19.7
Oc1[nH]c2ccccc2c1N=NC(=S)N1CCOCC1 | ? | 2.9 | -91.7* | -3.1 | -65.8*
Cc1ccc(Nc2nnc(SCC(=O)Nc3cccc(S(=O)(=O)NC4=NCCCCC4)c3)s2)c(C)c1 | 0.2% | 0.2 | -14.7 | -0.5 | 4.0
CCCNC(=O)C1(C)CCCN(Cc2ccc3ccccc3c2)C1 (stereo not given) | · | · | -1.5 | · | 0.5
Oc1ccccc1-c1nc(NC2CCCC2)c2ccccc2n1 | · | -13.5 | 2.3 | -5.3 | 5.9
Cc1nnc2c3ccccc3c(-c3ccc(O)cc3)nn12 | 1.7% | 1.9 | -17.6 | -12.0 | -7.5
SMILES | KDM4E inh | KCNH2 3.1 inh | Six1-Eya2 inh | hERG WT inh | CtBP-E1A blk
CCOc1ccccc1NC(=O)COn1nnc2ccc(Cl)cc21 | 1.7% | 10.7 | 0.4 | 0.2 | 3.5
Cc1cc(Cl)ccc1OC(C)C(=O)Nc1ccc([N+](=O)[O-])cn1 (stereo not given) | 0.7% | -94.3* | -28.7 | -124.7* | -4.0
CSCc1nc2scc(-c3ccccc3)c2c(=O)[nH]1 | ? | -92.2* | -4.7 | 1.5 | -4.8
CCCCCn1c(=O)c(C(=O)c2ccccc2)nc2ccccc21 | -6.4% | -78.2* | -6.1 | -119.9* | -2.2
CCN(C(=O)C(C)N1C(=O)/C(=C/c2ccco2)SC1=S)C1CCS(=O)(=O)C1 (stereo not given) | · | -13.8 | -20.5 | -23.0 | 131.4
COc1ccc(CN2C(=O)Cc3c2nc(N)c2c(N)nc(N4CCCCC4)c(C#N)c32)cc1 | 14.1µM* | · | · | · | ·
Cc1ccc(NC(=S)c2nc3ccccc3[nH]2)cc1 | ? | -19.8 | -80.6* | -21.0 | -72.1*
O=C(COC(=O)COc1cccc(Br)c1)Nc1c(Cl)cccc1Cl | -5.3% | 4.9 | 19.7 | -188.6* | -10.8
CC(C)(c1ccccc1)c1ccc(OCC(O)CNC2CCN(Cc3ccccc3)CC2)cc1 (stereo not given) | 10µM* | -26.2 | 3.0 | 23.6 | 3.8
CC1=C/C(=N\OS(=O)(=O)c2ccccc2)C(C)=CC1=O | 13.0% | -12.2 | -3.3 | 0.5 | -0.9
CCCCn1c(CN(C)Cc2ccccc2)nc2c1c(=O)n(C)c(=O)n2C | 1.1% | 0.7 | -2.9 | 6.8 | -1.1
Cc1cc(C)cc(NC(=O)c2ccc(CSc3nnnn3C)cc2)c1 | -0.4% | -10.8 | -6.3 | 4.1 | -13.2
COc1ccc(CCn2c(=N)c(C(=O)NCc3ccco3)cc3c(=O)n4ccccc4nc32)cc1 | ? | -13.4 | -75.1* | -48.8 | -82.9*
CSc1nsc(/C=C/Nc2ccc(C(=O)O)cc2)c1C#N | 22.4µM* | -22.8 | -8.6 | -2.3 | -11.1
COc1ccccc1C(CCNCc1ccc(N(C)C)cc1)c1ccc(OC(C)C)cc1 (stereo not given) | · | -15.2 | -84.1* | -2.1 | ·
Cc1cc(/C=N/NC(=O)C(O)(c2ccccc2)c2ccccc2)c(C)n1-c1cccc(C(=O)O)c1 | ? | 0.6 | -18.5 | 2.2 | ·
O=S(=O)(c1ccc(Cl)cc1)N1CCC(O)(CN2CCN(Cc3ccccc3)CC2)CC1 | 5.3% | -73.1* | -2.8 | -19.2 | -20.5
Cc1ccc(NC(=S)c2nc3ccccc3[nH]2)c(C)c1 | ? | -1.3 | -72.0* | -7.0 | ?
CCOc1ccc(NC(=O)NCCN2CCN(c3ccccc3F)CC2)cc1 | · | -33.8 | -16.3 | 12.5 | -5.2
O=c1cc(-c2ccc(O)c(O)c2)oc2ccccc12 | 8.91µM* | · | · | · | ·
Oc1c(C=C2N=c3ccccc3=N2)sc(=S)n1-c1ccccc1 | 3.0% | 16.0 | -0.6 | 2.4 | 2.9
COc1ccc(Cl)cc1C(Nc1cccnc1)c1ccc2cccnc2c1O (stereo not given) | 14.1µM* | -0.5 | ? | -8.9 | -67.4*
Cc1ccc(/C=N/N2CCOCC2)s1 | 0.3% | 13.0 | 2.3 | -2.2 | 1.3
O=C(O)c1ccc(CNS(=O)(=O)c2ccc3ccccc3c2)cc1 | · | 3.4 | 10.2 | 12.3 | -3.9
Cc1ccc(NC(=S)N2CCCC(c3nc4ccccc4[nH]3)C2)cc1 (stereo not given) | 126.3% | -5.5 | -1.3 | · | ·
Cc1c(Cl)cccc1NC(=O)CNC(=O)Cc1c[nH]c2ccccc12 | · | -4.2 | 6.0 | -6.0 | 4.1
